Measurements from PubChem BioAssay (NCI).
Values joined by “and” are separate entries in the source; they are usually repeats but may differ in a detail not shown here. Equal entries are not always repeated. Compounds without any hit were thinned out: in the full panel of roughly 83,000, 20% have a hit.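 Testing used 96-well plates and a 48-hour single-concentration exposure. Example: -40 means 40% of the starting cells died.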 Some structures have more than one record in an assay (separate samples or runs), and their calls can disagree. Active and inactive are the calls of the source. The calls were made as follows: active = growth percent below 10; inactive = the rest.

Key:
Assay in all cases: NCI-60 one-dose screen, 48 h (100 = growth as untreated, 0 = no growth, -100 = all killed)
[1] = system: T-47D breast; details: 10 µM
[2] = system: BT-549 breast; details: 10 µM
[3] = system: MDA-MB-435 melanoma; details: 10 µM
[4] = system: SW-620 colon; details: 10 µM
[5] = system: MCF7 breast
[6] = system: HCT-116 colon; details: 10 µM
[7] = system: HCC-2998 colon; details: 10 µM
[8] = system: KM12 colon; details: 10 µM

Compound | growth [1] | growth [2] | growth [3] | growth [4] | growth ([5]; 10 µM) | growth [6] | growth [7] | growth [8] | growth ([5]; 100 µM)
CC1=CC(=C(c2ccc(N)cc2)c2ccc(N)cc2)C=CC1=N | 3.11% (active) and 11.3% (inactive) | 5.57% (active) and 81.8% (inactive) | 13.6% (inactive) and 24% (inactive) | 17.2% (inactive) and 39.1% (inactive) | 9.83% (active) and 19.6% (inactive) | 14% (inactive) and 11.5% (inactive) | 21.1% (inactive) and 48.1% (inactive) | 0.202% (active) and 9.48% (active) | –
C=C1C(=O)OC2CC1C(OC(C)=O)C/C(C)=C/CC/C(C)=C\CCC2(C)O (stereo not given) | 4.13% (active) | -83.9% (active) | 18.6% (inactive) | 1.39% (active) | 10.6% (inactive) | -64.7% (active) | -51.2% (active) | 23.2% (inactive) | -90.9% (active)
C#CCN(Cc1ccc2nc(N)[nH]c(=O)c2c1)c1ccc(C(=O)NC(CCC(=O)O)C(=O)O)cc1 (stereo not given) | – | 76.9% (inactive) | 90.7% (inactive) | 61.8% (inactive) | 22.4% (inactive) | 45.7% (inactive) | 31.6% (inactive) | 70.2% (inactive) | –
Cc1cc(N(CCOS(C)(=O)=O)CCOS(C)(=O)=O)ccc1C=Nc1ccc(-c2nc(Cc3ccccc3)sc2C)cc1 | 20.5% (inactive) | 52.8% (inactive) | 63.2% (inactive) | 61.6% (inactive) | 36.8% (inactive) | 63.4% (inactive) | -28.3% (active) | 68.7% (inactive) | –
CN(C)CCOC1(Cc2ccc(Cl)cc2Cl)CCC(C(C)(C)C)CC1 (stereo not given) | -21.2% (active) and -41.1% (active) | 58.8% (inactive) and 24% (inactive) | 11% (inactive) and -57.6% (active) | -51.8% (active) and -57.6% (active) | -46.4% (active) and -87.7% (active) | 13.2% (inactive) and -81.3% (active) | -92.9% (active) and -95.5% (active) | 20.2% (inactive) and -46.6% (active) | –
O=[N+]([O-])c1cc[n+]([O-])cc1 | 120% (inactive) | 92.4% (inactive) | 112% (inactive) | 99.3% (inactive) | 97.6% (inactive) | 107% (inactive) | 97% (inactive) | 104% (inactive) | –
Cc1ccc(Sc2ccccc2N)cc1 | 99.8% (inactive) | 89.8% (inactive) | 120% (inactive) | 58.3% (inactive) | 53.7% (inactive) | 55.8% (inactive) | 132% (inactive) | 102% (inactive) | –
COc1ccc(C(=O)C(CN(C)C)CN(C)C)cc1 | 9.04% (active) | 112% (inactive) | 36.8% (inactive) | -80.5% (active) | 14.3% (inactive) | 4.91% (active) | 109% (inactive) | 108% (inactive) | –
COc1cc([C@@H]2c3cc4c(cc3[C@@H](Nc3ccc(NC(=O)c5cc([N+](=O)[O-])cn5C)cc3)[C@H]3COC(=O)[C@H]23)OCO4)cc(OC)c1O | – | – | – | – | – | – | – | – | 5.63% (active)
